According to PubChem BioAssay (NCATS):
Inconclusive results are not listed. Entries that show only a call come without a potency. Activity calls are given as the source filed them. Unless noted, calls follow the shape of the dose curve; as a rule, active = well fitted curve in the direction sought with a large enough effect; inconclusive = small, poorly fitted or top-dose-only effect, or another doubt; inactive = no such curve, though single readings can be large; an effect the other way counts as inactive or inconclusive. Peptide text beside a SMILES is read from it.

How the values were obtained:
[1] = Cell Viability - LYMP1-002 - Assay at 16 hr (AID 948); details: LYMP1-002 lymphoblastoid cell viability; series mostly up to 92.2 µM; also: potency is read from the fitted curve at half-maximal effect
How it was run: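 Seed 2500 LYMP1-002 cells per well in complete medium and hold 5 hr at 37 C. Add compound across a concentration series and incubate 16 hr at 37 C. Add CellTiter-Glo, wait 30 min at room temperature, read luminescence.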

[2] = MultiTox-Fluor Cytotoxicity Assay - LYMP1-002 - Live Cells (AID 955); details: LYMP1-002 lymphoblastoid live-cell protease fluorescence viability; series mostly up to 46.1 µM; also: potency is read from the fitted curve at half-maximal effect
How it was run: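 Human lymphoblastoid LYMP1-002 cells, 2500/well in complete medium, rested 5 hr at 37 C, then exposed to compounds for 16 hr at 37 C. Live-cell protease cleavage of GF-AFC read by fluorescence (Ex/Em 405/510) after 60 min at room temperature; AC50 from Hill fits.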

[3] = MultiTox-Fluor Cytotoxicity Assay - LYMP1-002 - Dead Cells (AID 960); details: LYMP1-002 lymphoblastoid cells, dead-cell protease fluorescence; series mostly up to 46.1 µM; also: nearly all actives have a fitted effect of over 60% in size
How it was run: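 Human lymphoblastoid cells (LYMP1-002), 2500/well in complete medium, were exposed to compounds for 16 hr at 37 C. Dead-cell protease activity was read as bis-AAF-R110 fluorescence (Ex/Em 485/520), normalized to DMSO and 15 uM tetraoctylammonium bromide; AC50 from Hill fits.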

[4] = MultiTox-Fluor Cytotoxicity Assay - LYMP1-003 - Dead Cells (AID 961); details: LYMP1-003 lymphoblastoid cells, dead-cell protease fluorescence; series mostly up to 92.2 µM; also: nearly all actives have a fitted effect of over 70% in size; also: potency is read from the fitted curve at half-maximal effect
How it was run: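 Acute toxicity is scored as increased dead-cell protease activity in human lymphoblastoid LYMP1-003 cells after 16 h compound exposure in complete culture medium. Activity is normalized to DMSO basal and 15 uM tetraoctylammonium bromide as full response.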

[5] = MultiTox-Fluor Cytotoxicity Assay - LYMP1-003 - Live Cells (AID 962); details: LYMP1-003 lymphoblastoid cells, MultiTox-Fluor live-cell protease fluorescence; series mostly up to 92.2 µM; also: potency is read from the fitted curve at half-maximal effect
How it was run: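 LYMP1-003 human lymphoblastoid cells (2500/well) in complete medium were preincubated 5 hr at 37 C, then exposed to compounds for 16 hr at 37 C. Live-cell protease cleavage of GF-AFC read by fluorescence (Ex/Em 405/510); AC50 from Hill fits.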

[6] = Cell Viability - LYMP1-003 - Assay at 24 hr (AID 963); details: LYMP1-003 lymphoblastoid cell viability; series mostly up to 92.2 µM; also: potency is read from the fitted curve at half-maximal effect
How it was run: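 Human lymphoblastoid LYMP1-003 cells (2500/well) were rested 5 hr at 37 C, then exposed to compounds in complete medium for 24 hr at 37 C. Cellular ATP was quantified by CellTiter-Glo luminescence, and AC50 values came from Hill fits of concentration-response data.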

[7] = Cell Viability - LYMP1-003 - Assay at 40 hr (AID 964); details: LYMP1-003 lymphoblastoid viability; series mostly up to 92.2 µM; also: nearly all actives have a fitted effect of over 60% in size; also: potency is read from the fitted curve at half-maximal effect
How it was run: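 Human lymphoblastoid LYMP1-003 cells, 2500/well in complete medium, rested 5 hr at 37 C, then exposed to compounds for 40 hr at 37 C. Viability read as intracellular ATP by CellTiter-Glo luminescence; AC50 from Hill fits of concentration-response data.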

[8] = molecular target: Pyruvate kinase PKM (Homo sapiens) (UniProt P14618); assay: qHTS Assay for Activators of Human Muscle Pyruvate Kinase (AID 954; active = well fitted curve in the direction sought with a large enough effect, not every such curve was filed as active); details: purified human muscle pyruvate kinase, luciferase-coupled luminescence, 1 h; series mostly up to 57.5 µM
How it was run: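 Enzyme was run at intermediate activity so both inhibitors and activators could be detected. ATP formed from ADP and PEP by 0.1 nM human PKM2 during a 1 h room-temperature incubation was quantified by coupled luciferase luminescence.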

[9] = molecular target: Pyruvate kinase PKM (Homo sapiens) (UniProt P14618); assay: qHTS Assay for Inhibitors of Human Muscle Pyruvate Kinase (AID 958); details: purified human PKM enzyme activity
Method: NIH Molecular Libraries Screening Centers Network [MLSCN]
NIH Chemical Genomics Center [NCGC]
Wael M. Rabeh, Lyudmila Nedyalkova and Hee-Wan Park [Structural Genomics Consortium, 100 College St. Toronto, Ontario, Canada]
Human pyruvate kinase muscle 2 enzyme was supplied as a highly purified (>95% pure) preparation by the Structural Genomics Consortium in Toronto (Ontario, Canada) and was assayed for its ability to generate ATP from ADP using phosphoenolpyruvate (PEP) as a substrate. ATP generation was detected in a coupled reaction by luciferase-mediated luminescence, an ATP-dependent process. Pyruvate kinase substrates, PEP and ADP, were present in the assay at Km and approximately […]-fold below Km respectively. The enzyme was assayed at an intermediate level of activity to screen for inhibitors and activators.
NCGC Assay Protocol Summary:
Three uL of substrate mix (final concentration, 50 mM imidazole pH 7.2, 50 mM KCl, 7 mM MgCl2, 0.5 mM PEP, 0.1 mM ADP, 0.01% Tween 20, 0.05% BSA) was dispensed into 1536 well plates. 23 nL of compound were delivered by a pin tool and 1 uL of enzyme mix (final concentration, 0.1 nM pyruvate kinase, 50 mM imidazole pH 7.2, 0.05% BSA) was added. Plates were incubated at room temperature for 1 hour. Two uL of detection and kinase stop mix (PKLight, Cambrex) was added, the plates centrifuged, and luminescence read by a ViewLux (Perkin Elmer) at 5 second exposure/plate. Data were normalized to the uninhibited and AC100 inhibition (no enzyme or 110 uM N-methyl-2,3-diphenyl-1,2,4-thiadiazol-5-imine; CID: 682802; LOPAC-S-4063). To monitor activation, 0.3 nM pyruvate kinase was included in one control column.

[10] = molecular target: Pyruvate kinase (Leishmania mexicana) (UniProt Q27686); assay: qHTS Validation Assay for Activators of Leishmania Mexicana Pyruvate Kinase (AID 959); details: purified L. mexicana pyruvate kinase, enzyme activity; series mostly up to 57.5 µM
How it was run: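 Mutant LmPYK (E451W), 0.2 nM, plus 0.5 mM PEP and 0.1 mM ADP in 50 mM imidazole pH 7.2 containing 0.01% Tween 20 and 0.05% BSA. Incubated 1 h at room temperature; luminescence via PKLight, normalized to DMSO.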

Pyruvate kinase (Leishmania mexicana), sequence (Q27686 2-499 E452W): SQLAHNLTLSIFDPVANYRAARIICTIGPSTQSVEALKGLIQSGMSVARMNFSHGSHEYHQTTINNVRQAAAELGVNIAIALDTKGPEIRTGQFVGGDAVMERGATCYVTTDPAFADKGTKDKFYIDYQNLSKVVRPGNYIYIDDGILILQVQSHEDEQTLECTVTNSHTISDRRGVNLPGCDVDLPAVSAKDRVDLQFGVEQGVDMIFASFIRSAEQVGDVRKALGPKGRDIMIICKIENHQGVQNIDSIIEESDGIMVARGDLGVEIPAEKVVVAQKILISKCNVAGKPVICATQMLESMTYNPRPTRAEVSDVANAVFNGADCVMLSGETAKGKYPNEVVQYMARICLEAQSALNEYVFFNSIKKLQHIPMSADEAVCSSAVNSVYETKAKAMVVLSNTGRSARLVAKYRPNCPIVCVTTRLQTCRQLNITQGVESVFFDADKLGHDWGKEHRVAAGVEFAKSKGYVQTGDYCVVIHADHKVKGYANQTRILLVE
Pyruvate kinase PKM (Homo sapiens), sequence (P14618 whole entry, looked up): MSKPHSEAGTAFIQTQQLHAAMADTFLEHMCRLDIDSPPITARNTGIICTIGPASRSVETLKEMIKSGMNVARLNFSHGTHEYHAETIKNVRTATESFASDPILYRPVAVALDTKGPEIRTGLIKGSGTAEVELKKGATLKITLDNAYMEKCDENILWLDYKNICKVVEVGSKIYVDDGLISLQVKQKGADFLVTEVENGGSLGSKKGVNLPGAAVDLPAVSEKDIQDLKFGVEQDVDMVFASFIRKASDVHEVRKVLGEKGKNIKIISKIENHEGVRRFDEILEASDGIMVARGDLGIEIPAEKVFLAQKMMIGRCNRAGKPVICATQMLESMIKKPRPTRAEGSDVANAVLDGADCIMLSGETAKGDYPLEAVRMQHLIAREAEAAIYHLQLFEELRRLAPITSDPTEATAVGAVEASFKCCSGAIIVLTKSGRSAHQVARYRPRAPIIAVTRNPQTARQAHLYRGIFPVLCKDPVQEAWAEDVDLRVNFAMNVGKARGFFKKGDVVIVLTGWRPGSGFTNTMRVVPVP

Structure (SMILES): Nc1ccc(S(N)(=O)=O)cc1
- Potency [1]: inactive
- Potency [2]: inactive
- outcome [3]: inactive
- Potency [4]: inactive
- Potency [5]: inactive
- Potency [6]: inactive
- Potency [7]: inactive

Structure (SMILES): NNc1nncc2ccccc12
- outcome [8]: inactive
- Potency [9]: 7.94 µM (active)
- Potency [10]: inactive

Structure (SMILES): Cc1c(OCC(F)(F)F)ccnc1CS(=O)c1nc2ccccc2[nH]1 (configuration not stated)
- outcome [8]: inactive

Structure (SMILES): O=C(CCc1ccc(O)cc1)c1c(O)cc(O)cc1O
- outcome [8]: inactive

Structure (SMILES): O=c1c(O)c(-c2ccc(O)cc2O)oc2cc(O)cc(O)c12
- outcome [8]: inactive
- Potency [10]: 20 µM (active)

Structure (SMILES): COc1ccc2cc([C@H](C)C(=O)O)ccc2c1
- outcome [8]: inactive

Structure (SMILES): COc1c2occc2cc2ccc(=O)oc12
- Potency [1]: inactive
- Potency [2]: inactive
- outcome [3]: inactive
- Potency [4]: inactive
- Potency [5]: inactive
- Potency [6]: inactive
- Potency [7]: inactive

Structure (SMILES): CC(=O)N1CCN(c2ccc(OC[C@H]3CO[C@](Cn4ccnc4)(c4ccc(Cl)cc4Cl)O3)cc2)CC1
- outcome [8]: inactive

Structure (SMILES): Cc1cccc(C#Cc2ccccc2)n1
- outcome [8]: inactive
- Potency [9]: 25.1 µM (active)
- Potency [10]: inactive

Structure (SMILES): CCN(CC)C(=S)SSC(=S)N(CC)CC
- outcome [8]: inactive

Structure (SMILES): O=c1c(O)c(-c2cc(O)c(O)c(O)c2)oc2cc(O)cc(O)c12
- outcome [8]: inactive
- Potency [10]: 2 µM (active)

Structure (SMILES): CC(=O)Nc1ccc(O)cc1
- Potency [1]: inactive
- Potency [2]: inactive
- outcome [3]: inactive
- Potency [4]: inactive
- Potency [5]: inactive
- Potency [6]: inactive
- Potency [7]: inactive

Structure (SMILES): CCCCC(CC)COC(=O)C(C#N)=C(c1ccccc1)c1ccccc1 (configuration not stated)
- Potency [1]: inactive
- Potency [2]: inactive
- Potency [4]: inactive
- Potency [5]: inactive
- Potency [6]: inactive
- Potency [7]: inactive

Structure (SMILES): NC(=NCc1ccccc1)NC(=O)c1nc(Cl)c(N)nc1N
- outcome [8]: inactive

Structure (SMILES): O=C1NC(=O)C(c2ccccc2[N+](=O)[O-])=C1Nc1ccc(O)c(Cl)c1
- outcome [8]: inactive

Structure (SMILES): O=C(O)c1cccnc1Nc1cccc(C(F)(F)F)c1
- outcome [8]: inactive

Structure (SMILES): O=C1c2ccccc2-c2n[nH]c3cccc1c23
- outcome [8]: inactive

Structure (SMILES): O=c1ccc2ccc(O)c(O)c2o1
- outcome [8]: inactive
- Potency [10]: 15.8 µM (active)

Structure (SMILES): CCc1nc(N)nc(N)c1-c1ccc(Cl)cc1
- Potency [1]: inactive
- Potency [2]: inactive
- outcome [3]: inactive
- Potency [4]: inactive
- Potency [5]: inactive
- Potency [7]: 7.94 µM (active)

Structure (SMILES): Oc1ccc(-c2nc(-c3ccc(F)cc3)c(-c3ccncc3)[nH]2)cc1
- outcome [8]: inactive

Structure (SMILES): CNC[C@H](O)c1ccc(O)c(O)c1
- outcome [8]: inactive

Structure (SMILES): CS(=O)(=O)OCCCCOS(C)(=O)=O
- Potency [1]: inactive
- Potency [2]: inactive
- outcome [3]: inactive
- Potency [4]: inactive
- Potency [5]: inactive
- Potency [6]: inactive
- Potency [7]: inactive

Structure (SMILES): CC1(C)C(=O)N(CCN2CCC(C(=O)c3ccc(F)cc3)CC2)c2ccccc21
- outcome [8]: inactive

Structure (SMILES): O=c1cc(N2CCOCC2)oc2c(-c3ccccc3)cccc12
- outcome [8]: inactive

Structure (SMILES): CC1(C)NC(=O)N(c2ccc([N+](=O)[O-])c(C(F)(F)F)c2)C1=O
- outcome [8]: inactive

Structure (SMILES): CC(C)c1ccc2c(c1)c(SC(C)(C)C)c(CC(C)(C)C(=O)O)n2Cc1ccc(Cl)cc1
- outcome [8]: inactive

Structure (SMILES): CN(C)c1ccc2nc3ccc(=[N+](C)C)cc-3sc2c1
- Potency [1]: 12.6 µM (active)
- Potency [2]: 12.6 µM (active)
- Potency [4]: 39.8 µM (active)
- Potency [5]: 7.94 µM (active)
- Potency [6]: 7.94 µM (active)
- Potency [7]: 3.98 µM (active)

Structure (SMILES): CCCc1cc(=O)[nH]c(=S)[nH]1
- Potency [1]: inactive
- Potency [2]: inactive
- outcome [3]: inactive
- Potency [4]: inactive
- Potency [5]: inactive
- Potency [6]: inactive
- Potency [7]: inactive

Structure (SMILES): Nc1nc(OCc2ccccc2)c2[nH]cnc2n1
- outcome [8]: inactive

Structure (SMILES): NS(=O)(=O)c1cc(C(=O)O)c(NCc2ccco2)cc1Cl
- Potency [1]: inactive
- Potency [2]: inactive
- outcome [3]: inactive
- Potency [4]: inactive
- Potency [5]: inactive
- Potency [6]: inactive
- Potency [7]: inactive

Structure (SMILES): C[C@H](Cc1ccc(O)c(O)c1)[C@@H](C)Cc1ccc(O)c(O)c1
- outcome [8]: inactive

Structure (SMILES): COc1ccccc1N1CCN(CCN(C(=O)C2CCCCC2)c2ccccn2)CC1
- outcome [8]: inactive

Structure (SMILES): NCCCCNCCCN
- outcome [8]: inactive

Structure (SMILES): c1ccc2[nH]c(-c3cscn3)nc2c1
- Potency [1]: inactive
- Potency [2]: inactive
- outcome [3]: inactive
- Potency [4]: inactive
- Potency [5]: inactive
- Potency [6]: inactive
- Potency [7]: inactive

Structure (SMILES): COC(=O)[C@H](Cc1ccccc1)NC(=O)[C@@H](N)CC(=O)O (H-Asp-Phe-OMe)
- Potency [1]: inactive
- Potency [2]: inactive
- Potency [4]: inactive
- Potency [5]: inactive
- Potency [6]: inactive
- Potency [7]: inactive

Structure (SMILES): Cc1cc(O)c2c(c1)C(=O)c1cc(O)cc(O)c1C2=O
- Potency [1]: inactive
- outcome [8]: inactive
- Potency [2]: inactive
- outcome [3]: inactive
- Potency [4]: inactive
- Potency [5]: inactive
- Potency [6]: inactive
- Potency [7]: inactive

Structure (SMILES): O=Nc1c(-c2c(O)[nH]c3cc(Br)ccc23)[nH]c2ccccc12
- outcome [8]: inactive
- Potency [9]: 15.8 µM (active)
- Potency [10]: inactive

Structure (SMILES): Cc1ccc(C)c(OCCCC(C)(C)C(=O)O)c1
- Potency [1]: inactive
- Potency [2]: inactive
- outcome [3]: inactive
- Potency [4]: inactive
- Potency [5]: inactive
- Potency [6]: inactive
- Potency [7]: inactive
